# Sampled rows, rich in hits. Any-hit rate of the full collection: about 3.2%.
# p53null 39C tox = selectivity test: cytotoxicity in p53 null cells, nonpermissive temperature | 55,000 compounds, 0.97% hits | Potency, µM (series often up to 46.1 µM), without a hit: at the top dose activity, negative = cell killing, hits mostly cytotoxic | H1299 p53-null (neo) cells, 39C, ATPlite viability, 24 h;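 further: potency means the concentration at half of the fitted maximal effect; 0% = DMSO only and -100% = full killing by 100 µM tamoxifen; nearly all actives have a fitted effect of over 50% in size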
#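 H1299 lung cancer cells, p53-null (H1299-neo) or expressing p53 A138V (H1299-p53A138V), were plated overnight at 37C, then exposed to compounds at up to 46 uM for 24 hr at 39C. Viability was read by ATP-based luminescence.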
# PMP22 txn prim = modulators of PMP22 gene transcription in S16 Schwann cells | S16 Pmp22-F2sN Schwann cells, FLuc/NLuc coincidence luminescence, 24 h | Potency, µM (top dose mostly 57.5 µM), for the others: at the top dose activity change, negative = inhibition, hits mostly inhibitors | 43,000 compounds, 2% hits; active means clear falling dose curves in both reporters; inconclusive means both reporters move, but less clearly or upward; inactive means either reporter flat; the % is the NLuc reporter signal; further: potency means the concentration at half of the fitted maximal effect; on the % scale 0 is the no-effect control and ±100 the full control effect
#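 Reporter cells (S16 Pmp22-F2sN, 500–1,000 per well) exposed to compounds for 24 h, 37C, 5% CO2; lysis with FLuc read after 10 min, then Stop&Glo and NLuc read after 10 min.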
# S16 F2sN tox = toxic to S16 Pmp22-F2sN Schwann cells; 43,000 compounds, 0.48% hits; Potency, µM (titrated, usually from 57.5 µM), for inactives: at the top dose activity change, negative = cytotoxicity, actives largely listed as cytotoxic; S16 Pmp22-F2sN Schwann cells viability, CellTiter-Glo, 24 h; further: potency means the concentration at half of the fitted maximal effect; on the % scale 0 is the no-effect control and ±100 the full control effect; nearly all actives have a fitted effect of over 65% in size
#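 Used to flag compounds lowering reporter output through toxicity, this quantitative HTS measures ATP-based CellTiter-Glo luminescence in S16 Pmp22-F2sN Schwann cells after 24 h compound exposure at 37C.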
# p53null 32C tox = selectivity test: cytotoxicity in p53 null cells, permissive temperature. H1299-neo p53 null cells, ATP luminescence, 24 h, 32C. Potency, µM (titrated, usually from 46.1 µM), for the others: top-dose activity change, negative = cytotoxicity, usual class: cytotoxic. 55,000 compounds, 0.62% hits. AID 903;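 further: potency means the concentration at half of the fitted maximal effect; 0% = DMSO only and -100% = full killing by 100 µM tamoxifen; nearly all actives have a fitted effect of over 55% in size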
#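 ATP-content luminescence in p53-null H1299-neo cells after 24 h compound exposure (up to 46 uM) at 32C permissive temperature; 0% and 100% killing set by DMSO and 100 uM tamoxifen; Hill-equation AC50.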
# pS6 MEF inh = inhibitors of mTORC1 signaling in Tsc2-/- p53-/- MEF cells; AID 493208; 44,000 compounds, 0.78% hits; Tsc2-/- p53-/- MEF, phospho-rpS6 immunofluorescence/PI, 24 h; Potency, µM (highest dose often 38.3 µM), for the others: at the top dose activity change, negative = inhibition, most hits filed as inhibitors;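 further: potency means the concentration at half of the fitted maximal effect; plate controls were DMSO for no effect and rapamycin for full effect; nearly all actives have a fitted effect of over 50% in size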
#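 Plate MEFs (Tsc2-/-, p53-/-, empty vector) in DMEM/10% FBS; after 24 h add compound, incubate 24 h at 37 degree Celsius; fix in PFA/TX-100, block, stain phospho-rpS6 and 10 uM PI; scan at 488 nm; report % positive cells.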
# NLuc saturating = counter-screen for PMP22 expression modulators: NanoLuc inhibition, saturating substrate; shares compounds with PMP22 txn prim; Secreted NLuc enzyme (filtered S16 cell medium), Nano-Glo luminescence; Potency, µM (titrated, usually from 57.5 µM), for inactives: top-dose activity change, negative = inhibition, usual class: inhibitors; 690 compounds, 4% hits; AID 1508638; further: potency means the concentration at half of the fitted maximal effect; on the % scale 0 is the no-effect control and ±100 the full control effect
# NLuc Km counter = counter-screen for PMP22 expression modulators: NanoLuc inhibition at Km; shares compounds with PMP22 txn prim; secreted NLuc enzyme, coelenterazine luminescence, Km conditions; Potency, µM (highest dose often 57.5 µM), for inactives: at the top dose activity change, negative = inhibition, most hits filed as inhibitors; 690 compounds, 5% hits; further: potency means the concentration at half of the fitted maximal effect; on the % scale 0 is the no-effect control and ±100 the full control effect
# FLuc counter = firefly luciferase enzyme inhibition artifact for PMP22 screen. AID 1508640. shares compounds with PMP22 txn prim. purified P. pyralis FLuc, luminescence, 10 min. Potency, µM (titrated, usually from 57.5 µM), without a hit: top-dose activity, negative = inhibition, most hits filed as inhibitors. 690 tested, under 10 active; further: % of control where 0% means no effect
# Target sequence (P08659 whole entry, looked up): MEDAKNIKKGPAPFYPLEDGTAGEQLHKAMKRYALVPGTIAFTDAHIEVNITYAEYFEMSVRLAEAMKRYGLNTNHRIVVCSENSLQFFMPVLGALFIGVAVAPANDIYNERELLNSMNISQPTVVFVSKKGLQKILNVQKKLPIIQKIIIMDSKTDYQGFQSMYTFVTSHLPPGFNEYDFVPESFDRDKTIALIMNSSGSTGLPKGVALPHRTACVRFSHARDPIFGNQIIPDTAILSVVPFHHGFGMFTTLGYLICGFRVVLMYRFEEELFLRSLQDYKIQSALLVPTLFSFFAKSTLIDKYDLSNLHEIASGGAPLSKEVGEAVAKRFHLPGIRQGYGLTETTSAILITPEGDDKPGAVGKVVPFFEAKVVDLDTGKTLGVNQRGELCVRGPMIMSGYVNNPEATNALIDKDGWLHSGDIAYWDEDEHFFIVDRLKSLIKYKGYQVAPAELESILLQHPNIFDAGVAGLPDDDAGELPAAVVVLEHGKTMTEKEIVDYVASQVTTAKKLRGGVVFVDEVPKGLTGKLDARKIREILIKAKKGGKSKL
# S16 viab conf = confirmation of cytotoxicity in S16 Pmp22-F2sN Schwann cells (luciferase reporters placed in the Pmp22 gene) | S16 Schwann cells viability, CellTiter-Glo ATP luminescence, 24 h | Potency, µM (top dose mostly 57.5 µM), for the others: top-dose activity change, negative = viability loss, actives largely listed as cytotoxic | 690 compounds, 7% hits | shares compounds with PMP22 txn prim | AID 1508641; further: potency means the concentration at half of the fitted maximal effect; on the % scale 0 is the no-effect control and ±100 the full control effect
# PMP22 txn conf = confirmation of modulators of PMP22 gene transcription in S16 cells | shares compounds with PMP22 txn prim | S16 Schwann cells Pmp22-F2sN, dual luciferase, 24 h | Potency, µM (highest dose often 57.5 µM), inactives show top-dose activity change, negative = inhibition, hits mostly inhibitors | 690 compounds, 22% hits | AID 1508646; active means clear falling dose curves in both reporters; inconclusive means both reporters move, but less clearly or upward; inactive means either reporter flat; the % is the FLuc reporter signal; further: potency means the concentration at half of the fitted maximal effect
# PMP22 HiBiT cnf = rat PMP22 protein level modulation, confirmatory; shares compounds with PMP22 txn prim; S16 Schwann cells Pmp22-HiBiT, luminescence, 48 h; Potency, µM (doses to about 27.9 µM), for the others: top-dose activity change, negative = inhibition, actives largely listed as inhibitors; 95 tested, under 10 active; AID 1508647
# Target sequence (P25094 whole entry, looked up): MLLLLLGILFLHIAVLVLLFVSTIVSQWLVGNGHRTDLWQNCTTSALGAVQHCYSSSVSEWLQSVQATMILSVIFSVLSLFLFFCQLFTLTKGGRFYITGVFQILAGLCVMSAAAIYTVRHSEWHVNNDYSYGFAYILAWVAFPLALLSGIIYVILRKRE
# * marks the source's active call; other numbers are inactive results; ? = inconclusive; · = not tested or not shown. Unless noted, the call rests on the fitted dose curve; in most records, active means well fitted curve in the direction sought with a large enough effect; inconclusive means small, poorly fitted or top-dose-only effect, or another doubt; inactive means no such curve, though single readings can be large; an effect the other way counts as inactive or inconclusive.
SMILES,p53null 39C tox,PMP22 txn prim,S16 F2sN tox,p53null 32C tox,pS6 MEF inh,NLuc saturating,NLuc Km counter,FLuc counter,S16 viab conf,PMP22 txn conf,others
CC1CCCN(S(=O)(=O)c2ccc(N3CCCCS3(=O)=O)cc2)C1 (stereo unspecified),-10%,?,-4%,-3%,0%,-4%,1%,-2%,8%,17%,
COc1ccc(-c2cc3nc(C)c(CCC(=O)N4CCN(c5cc(C)ccc5C)CC4)c(C)n3n2)c(OC)c1,-15%,14µM*,21%,0%,-5%,?,0%,-5%,-7%,-39%,
CCCN1Cc2cccc(C(=O)Nc3cc(Cl)ccc3C)c2C1=O,-9%,?,10%,-8%,4%,·,·,·,·,·,
CCOc1ccc(NC(=O)c2cc3sc(Cl)cc3n2CC)cc1,13%,12µM*,-28%,-7%,-1%,2%,2%,1%,-6%,?,
COC(=O)c1ccc(NS(=O)(=O)c2ccc3[nH]c4c(c3c2)CCCC4)cc1,-17%,?,-23%,14%,1%,·,·,·,·,·,
COc1ccc(N2CCN(C(CNS(=O)(=O)c3ccc(OC)c(C)c3)c3ccco3)CC2)cc1 (stereo unspecified),30%,?,-6%,4%,-16%,·,·,·,·,·,
CCOC(=O)c1cccc(NC(=O)c2cc3cc4ccc(C)cc4nc3s2)c1,-17%,11µM*,13%,-1%,-2%,-5%,0%,-17%,?,19µM*,
Cc1onc(-c2ccc(Br)cc2)c1C(=O)Nc1ccc(Br)cc1F,-7%,?,-16%,5%,-7%,·,·,·,·,·,
COc1ccc(C2=C(N3CCN(c4cccc(C)c4C)CC3)c3ccccc3C2=O)cc1,-4%,·,·,-8%,1%,·,·,·,·,·,
CCc1nnc(NC(=O)c2nc(SCc3ccccc3F)ncc2Cl)s1,-12%,-24%,6%,1%,2%,·,·,·,·,·,
O=C(c1ccc2c(c1)OCCO2)N(Cc1cccnc1)c1nc2c(Cl)cccc2s1,118%,?,-18%,55%,0%,·,·,·,·,·,
CC(=O)Nc1ccc2nc(-c3cc(C)ccc3C)[nH]c2c1,-7%,-27%,?,-14%,-5%,·,·,·,·,·,
CC(=O)c1ccc(N2CCN(C(=O)C3CCN(S(=O)(=O)c4c(C)noc4/C=C/c4ccc(C)cc4)CC3)CC2)cc1,8%,?,-8%,-2%,0%,-4%,12%,-7%,-9%,-13%,
CCCN(CCC)CCCNC(=O)c1cc2c(=O)oc3ccc(C)cc3c2s1,-4%,?,?,2%,-14%,-7%,-1%,-7%,?,?,
COc1ccc(NC(=O)CSc2nc(-c3ccco3)cc(C(F)(F)F)n2)cc1,-24%,?,1%,14%,-20%,-2%,7%,4%,10%,23%,
CCOc1ccccc1NC(=O)CSc1nccn1Cc1ccc(F)cc1,10%,?,9%,-10%,-8%,·,·,·,·,·,
Cn1c(NCCO)nc2c1c(=O)n(Cc1ccccc1Cl)c(=O)n2C,?,-5%,-17%,-10%,3%,·,·,·,·,·,
Cc1cccc(N2CCN(C(=O)c3ccc(CS(=O)c4cccc(Cl)c4)o3)CC2)c1C (stereo unspecified),?,9.6µM*,?,-21%,7.4µM*,-19%,?,-3%,-15%,?,
CCOc1ccc(NC(=O)CSc2oc(-c3ccc(F)cc3)nc2S(=O)(=O)c2ccc(C)cc2)cc1,-23%,12µM*,2%,-15%,2.9µM*,-2%,0%,2%,?,15µM*,PMP22 HiBiT cnf=25%
CCC(=O)N1CCc2cc(S(=O)(=O)CCC(=O)Nc3ccc(Cl)c(C(F)(F)F)c3)ccc21,-6%,11µM*,-16%,14%,-12%,-6%,5%,7%,-1%,18µM*,PMP22 HiBiT cnf=?
CCOC(=O)N1CCc2c(sc3c2C(=O)NC(c2cc(OC)c(OC)c(OC)c2)N3)C1 (stereo unspecified),-10%,?,?,9%,?,·,·,·,·,·,
CCOCCCNC(=O)c1ccc(-n2c(-c3ccccc3)cc3c2CCCC3)cc1,25%,?,?,24%,-13%,·,·,·,·,·,
CCc1ccc(CNC(=O)c2nn(-c3ccc(C)cc3)c(=O)c3c2c2ccccc2n3C)cc1,-9%,2.8µM*,0%,4%,-1%,-5%,2%,1%,?,?,
COc1cc(NC(=O)c2cc3ccccn3n2)cc(OC)c1OC,-4%,·,·,-16%,-3%,·,·,·,·,·,
C=Cc1ccc(Cn2c(C(=O)O)c(CNCc3ccccc3)c3ccc(OC)cc32)cc1,-20%,?,?,-7%,?,·,·,·,·,·,
COc1ccc(-c2cc3nc(C)c(CCC(=O)N4CCN(c5ccccc5F)CC4)c(C)n3n2)c(OC)c1,-2%,?,18%,-10%,1%,·,·,·,·,·,
COc1ccc(OC)c(CNC(=O)c2c(C)oc3ncn(CC(C)C)c(=O)c23)c1,-8%,10µM*,?,5%,1%,?,?,3%,-16%,?,
COc1cc2c(cc1NC(=O)C(C)Oc1ccc(Cl)cc1Cl)oc1ccccc12 (stereo unspecified),-7%,?,5%,-3%,-3%,·,·,·,·,·,

# Compound activity as filed in PubChem BioAssay.
